# HPGD inh: blocks human HPGD enzyme activity | P15428 | purified HPGD, NADH fluorescence kinetic, PGE2 substrate | Potency, µM, usual class: inhibitors | 4.3% of 150,000 active | AID 894
# Target sequence (P15428 whole entry, looked up): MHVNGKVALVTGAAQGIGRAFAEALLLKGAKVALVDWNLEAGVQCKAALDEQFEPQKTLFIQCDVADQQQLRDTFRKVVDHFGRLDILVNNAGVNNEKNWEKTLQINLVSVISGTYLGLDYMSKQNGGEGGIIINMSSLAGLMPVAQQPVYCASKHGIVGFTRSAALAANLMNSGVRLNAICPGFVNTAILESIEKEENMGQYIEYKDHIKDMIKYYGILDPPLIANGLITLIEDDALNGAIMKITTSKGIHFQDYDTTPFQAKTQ
#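 20 nM HPGD preincubated 15 min at room temperature with compound in 50 mM Tris-HCl pH 8, 0.01% Tween 20. Started with 1 mM NAD+ and 30 uM prostaglandin E2; NADH fluorescence (360/450 nm) read 5 times over 30-s intervals, last minus first.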
# PNC inhibitor: perinucleolar compartment assembly inhibition | activity change (PNC), negative = inhibition, % at 10 µM | PC3M PTB-GFP, PNC prevalence imaging, 16 h; hits give low values | 3.1% of 140,000 active;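 active = readout at or below -70, meaning at least 70% loss of cells showing the perinucleolar compartment, a nuclear body marking cancer cells; inconclusive = readout between -30 and a set limit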
#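 Compounds are pinned in duplicate onto adhered PC3M cells stably expressing GFP-tagged PTB and incubated 16 h at 37 C. Cells are then fixed, nuclei stained with Hoechst, and PNC-positive cells counted.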
# ALDH1A1 block: inhibitors of human aldehyde dehydrogenase 1A1; Potency, µM (top dose mostly 75.3 µM), usual class: inhibitors; Purified ALDH1A1, NADH fluorescence, propionaldehyde substrate; 7.3% of 220,000 active
# Hits are given with their value; 0 = inactive; ? = inconclusive; - = no result shown; [ ] = another dose, or the depositor's remark. Sampled rows, rich in hits. Any-hit rate of the full collection: about 11%. Unless noted, calls come from the whole dose curve; as a rule, active = well fitted inhibition curve with a large enough effect (not every such curve was filed as active); inconclusive = small, poorly fitted or top-dose-only effect, or another doubt; inactive = no such curve, though single readings can be large or run the other way.
SMILES,HPGD inh,PNC inhibitor,ALDH1A1 block
CC1(C)Oc2cc3c(cc2O1)OC(C)(C)O3,-,-,0[13.5 µM]
COc1ccc(NS(=O)(=O)c2cc(C)ccc2C)cc1,14µM,0,0.56µM
COc1nccnc1NS(=O)(=O)c1ccc(NC(=S)NC(=O)c2cccc(F)c2)cc1,0,0,?
COc1ccc(/C=C/C(=O)NCCSCc2ccco2)cc1,14.1µM,0,?
O=c1c(-c2cccc(Cl)c2)nc2cncnc2n1C1CC1,-,-,0
CS(=O)(=O)N1N=C(c2ccco2)CC1c1ccc(Cl)cc1 (centres undefined),0,0,8.91µM
COc1ccc(C)cc1S(=O)(=O)n1nc(C)cc1C,-,-,0
COc1cccc(C2C(C(=O)c3sc(C)nc3C)=C(O)C(=O)N2CCN2CCOCC2)c1 (centres undefined),0,0,20µM
CCC(C)n1c(OC)nc2c1c(=O)n(C)c(=O)n2C (centres undefined),-,-,0
Cc1ncc2c(c1O)COP(=O)(O)OC2,0,-,0
O=c1cc(O)nc(-c2ccc(Cl)cc2)s1,-,-,15.8µM
CNC(=S)N/N=C/c1cn(Cc2ccc(F)cc2)c2ccccc12,0,?,28.2µM
COc1ccc(NC(=S)NCc2cccnc2)cc1OC,-,-,0
COc1ccccc1C(=O)C1CCCN(Cc2cn[nH]c2C2CCCCC2)C1 (centres undefined),-,-,0
CC(=O)NC(Cc1ccccc1)C(=O)NC1CCN(C(=O)NC2CCCCC2)CC1 (centres undefined),0,0,0
C/C=C/c1ccc(OCCOc2cc(C=O)ccc2OC)c(OC)c1,0,-113.4,0
c1ccc(Nc2ncncc2-c2ccc3c(c2)OCO3)cc1,-,-,0
CC(C)OC(=O)c1nn2c(C(F)(F)F)cc(-c3ccc(Br)o3)nc2c1Br,-,0,17.8µM
CCOC(=O)c1c(NC(=S)Nc2cc([N+](=O)[O-])ccc2OC)sc2c1CCCCC2,0,0,?
CCc1nnc(NS(=O)(=O)c2ccc(NC(=S)NC(=O)/C=C/c3ccc(F)cc3)cc2)s1,0,?,?
C=CCN=C1NN=C(c2cc(C)n(CCOC)c2C)CS1,0,?,?
COC(C1CCCCC1)C(C)C(OCc1cccc(Br)c1)C(C)CO (centres undefined),-,-,0[13.5 µM]
CCn1c(CNc2ccc(C)cc2C)nnc1SCC(=O)N1CCCc2ccccc21,0,0,7.1µM
COC(=O)c1ccc2c(c1)N(Cc1ccccc1F)C(=O)c1ccccc1S2=O (centres undefined),0,?,0
O/N=C1\CCCC\C1=C/c1ccccc1,4.47µM,?,0
SMILES,HPGD inh,PNC inhibitor,ALDH1A1 block
COc1ccc(OC)c(C2C(C#N)=C(N)Oc3c2c(C)nn3-c2cccc(Cl)c2)c1 (centres undefined),0,0,?
O=C(NC1CCCCC1)C(c1ccc(O)c(O)c1)N(C(=O)Cn1nnc2ccccc21)c1cccc(O)c1 (centres undefined),-,-,0
CC(=O)n1cc([C@H]2C=C(C(=O)N3CCN(Cc4ccc5c(c4)OCO5)CC3)O[C@@H](OCCCCO)C2)c2ccccc21,-,-,0
CC(C(=O)NC1CCCC1)N(C(=O)c1snc(C(N)=O)c1N)c1ccc2c(c1)OCCO2 (centres undefined),0,0,13µM
O=C(CCl)Nc1ccc(N=Nc2ccccc2)cc1,0,-121.9,0.398µM
Cc1ccc(NC(=O)c2cc(NC(=O)CCCC(=O)O)ccc2Cl)cc1Cl,0,0,0
Cc1ccnc(N2CCN(C(=O)CSc3nc4ccccc4nc3N3CCC(C)CC3)CC2)c1,-,-,0
CC(C)(C)Cc1nnc(NS(=O)(=O)Cc2ccccc2)s1,0,0,25.1µM
CCc1ccc(NC(=S)N(Cc2cccnc2)Cc2ccco2)cc1,-,-,0
O=C1C2CC=C(Cl)CC2C(=O)N1CC1Cc2ccccc2CO1 (centres undefined),22µM,0,22µM
CN1CCN(c2ncncc2-c2ccc(N(C)C)cc2)CC1,-,-,0
CCN1C(=O)[C@H]2[C@H]3[C@H](O)[C@H](O)C/C(=N/O[C@@H](C)c4cc(-c5c(C)cc(C)cc5C)no4)[C@@H]3CC[C@@H]2C1=O,-,-,0[13.5 µM]
C[C@]12CCC(=O)C=C1CCC1C3CC[C@](O)(C(=O)CO)[C@@]3(C)CC3OC312 (some centres undefined),0,-,?
COC(=O)c1ccccc1NC(=O)CSc1nc(O)cc(=O)n1C1CCCC1,-,-88.8,0
Nc1nc(-c2ccccc2)nc2sc3c(c12)CCCC3,?,0,?
CC1(C)Cc2nc3sc(C(=O)NCCO)c(N)c3cc2CO1,0,0,?
CCOCCCNC(=O)C(c1ccccc1)N(Cc1ccc2c(c1)OCO2)C(=O)CNC(C)=O (centres undefined),0,0,0
CC(C)NC(=O)COC(=O)c1cc(F)c(F)cc1Cl,?,0,0
Cc1ccc(O)c(-c2cc3ccccc3[nH]2)c1,?,0,?
CCOC(=O)/C(C#N)=C/c1cccc(C)c1,-,-,0

# Screening results deposited in PubChem by National Center for Advancing Translational Sciences (NCATS).
